D2 PAM-1: HTS Assay for Positive Allosteric Modulators of the Human D2 Dopamine Receptor: Primary Screen for Potentiators. D(2) dopamine receptor (Homo sapiens), P14416. HEK293 T-REx D2, calcium flux, EC20 dopamine potentiation. potentiation, % at 10 µM. 0.34% of 340,000 active;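 active = potentiation over 3 SD above the plate norm, cut at about 30% in these data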
Target sequence (P14416 whole entry, looked up): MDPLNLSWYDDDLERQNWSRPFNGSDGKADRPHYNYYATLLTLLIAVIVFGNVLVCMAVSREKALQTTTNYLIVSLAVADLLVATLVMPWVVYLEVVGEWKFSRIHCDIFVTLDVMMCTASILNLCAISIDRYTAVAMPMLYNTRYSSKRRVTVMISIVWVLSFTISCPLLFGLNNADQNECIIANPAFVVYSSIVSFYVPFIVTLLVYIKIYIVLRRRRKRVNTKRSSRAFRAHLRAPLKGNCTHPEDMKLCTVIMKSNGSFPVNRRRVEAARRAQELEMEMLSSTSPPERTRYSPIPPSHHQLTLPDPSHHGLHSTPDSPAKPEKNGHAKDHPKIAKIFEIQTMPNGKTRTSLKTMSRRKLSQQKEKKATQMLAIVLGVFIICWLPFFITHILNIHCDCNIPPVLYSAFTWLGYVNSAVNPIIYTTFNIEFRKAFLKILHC
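Potentiation of an EC20 dopamine calcium response measured kinetically over 180 s, after a preceding 180 s compound-only read flagging agonists. Cells: inducible Hek293 Trex D2 line, 4000/well, cultured overnight at 30 C before dye loading.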
D2 antag: HTS Assay for Allosteric Antagonists of the Human D2 Dopamine Receptor: Primary Screen for Antagonists; D(2) dopamine receptor (Homo sapiens), P14416; HEK293 TREx D2 cells, calcium flux, dopamine EC80; inhibition, % at 10 µM; 2% of 340,000 active; in the data active = inhibition above about 30%; inactive = below that, where a call was filed
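Inhibition of EC80 dopamine-driven calcium flux, recorded kinetically, defines activity here; cells are a tetracycline-induced HEK293 T-REx line expressing force-coupled D2.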
D2 ag-1: HTS Assay for Allosteric Agonists of the Human D2 Dopamine Receptor: Primary Screen for Agonists | D(2) dopamine receptor (Homo sapiens), P14416 | HEK293 T-REx D2 cells, calcium flux agonist mode | activation, % at 2 µM | 0.53% of 340,000 active | AID 485358, 2010;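 active = activation over 3 SD above normal in the single-dose calcium agonist read, cut at about 30% in these data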
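Agonism scored from kinetic calcium signal (1 read/sec, 180 s) following compound pin transfer, after a 10 s baseline. Cells: HEK293 Trex line expressing inducible D2 receptor coupled to calcium, dye-loaded after overnight culture at 30 C.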
D2 PAM-2: Beta-Arrestin HTS for Positive Allosteric Modulators of the Human D2 Dopamine Receptor: Potentiators | 0.23% of 360,000 active | potentiation, % (test concentration not listed) | DiscoveRx D2 beta-arrestin cells, luminescence, 90 min; 100% = 57 uM dopamine signal | D(2) dopamine receptor (Homo sapiens), P14416; in the data active = potentiation above about 50%; inconclusive = mostly about 30% to 49%
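PathHunter beta-arrestin assay in DiscoveRx D2 cells. Compounds were added with an EC20 of dopamine (50 nM final) for 90 min at 37 deg C. Luminescence was read 1 h after detection reagent, with 57 uM dopamine as the EC100 control.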
D2 ag-2: Beta-Arrestin HTS for Positive Allosteric Modulators of the Human D2 Dopamine Receptor: Agonists; D(2) dopamine receptor (Homo sapiens), P14416; DiscoveRx PathHunter D2 beta-arrestin, luminescence, 90 min; 100% = 57 uM dopamine signal; activation, % (test concentration not listed); 0.084% of 360,000 active; in the data active = activation above about 40%; inconclusive = between about 15% and that limit
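DiscoveRx PathHunter D2 beta-arrestin cells (2,100/well) attached overnight, then compound-stimulated 90 min at 37 C in HBSS/10 mM HEPES/0.1% Tween-20 buffer; beta-galactosidase complementation read by luminescence after 1 h at ambient temperature. Dopamine 57 uM final (EC100) as control.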
Hits are given with their value; i = inactive; ? = inconclusive; nt = no result shown. Rows were chosen to be rich in hits. Some 2.4% of all compounds tested hit in one or more screens of this group.

SMILES | D2 PAM-1 | D2 antag | D2 ag-1 | D2 PAM-2 | D2 ag-2
CCC(C(=O)Nc1cccc(-c2cn3cccnc3n2)c1)c1ccccc1 (stereo unspecified) | i | nt | i | nt | nt
CC(=N/O)/C(C)=N\NC(=O)c1ccccn1 | i | i | i | i | i
CCc1ccccc1NC(=O)Cn1nc2c3cc(F)ccc3n(Cc3cccc(C)c3)cc-2c1=O | i | nt | i | nt | nt
OC(CNCC1COc2ccccc2O1)COCc1cccs1 (stereo unspecified) | i | 31 | i | i | i
COc1ccccc1NC(=O)c1c(C)cc(C)nc1SCC(=O)Nc1cccc(C)c1 | i | nt | i | nt | nt
COc1cc(OC)cc(C(=O)NC2CC(C)(C)NC(C)(C)C2)c1 | i | 82 | i | i | i
C=CCOc1ccc(CN(C)CC(=O)Nc2ccc3c(c2)CCC3)cc1 | i | i | i | i | i
COc1cccc(C(C(=O)NC2CCCC2)N(CCC(C)C)C(=O)CCC(=O)Nc2cc(C)on2)c1 (stereo unspecified) | i | i | i | i | i
Cc1cccc(C)c1NC(=O)CNC(=O)CN1C(=O)NC2(CCc3ccccc32)C1=O (stereo unspecified) | i | 33 | i | i | i
Cc1cc(C)cc(OCc2nnc(SCC(=O)N3CCCCC3)o2)c1 | 44 | i | i | i | i
COc1ccc(CNCc2c(C(=O)O)c(C)n(Cc3ccc(Cl)cc3)c2C)c(OC)c1 | i | nt | i | nt | nt
O=C(c1ccc(N2C(=O)CCC2=O)cc1)N1CCOCC1 | i | 53 | i | i | i
Cc1ccsc1C(=O)Nc1ccccc1N1CCOCC1 | i | 38.4 | i | i | i
CCN(CC)S(=O)(=O)c1cc(NC(=O)c2cc([N+](=O)[O-])ccc2N2CCOCC2)ccc1C | i | 37.3 | i | i | i
CCc1nn2c(-c3ccccc3OC)ccnc2c1-c1ccc(F)cc1 | i | nt | i | nt | nt
CCCCc1ccc(NC(=S)NCCO)cc1 | i | 30.9 | i | i | i
O=C(NCCCc1ccccc1)c1ccc(F)cc1 | i | i | i | i | i
Cc1ccc(NC(=O)Cn2cc(S(=O)(=O)Cc3ccc(F)cc3)c3ccccc32)cc1Cl | i | nt | i | nt | nt
COc1ccc(CCNS(=O)(=O)c2cc3c4c(c2)C(C)C(=O)N4CCC3)cc1OC (stereo unspecified) | i | i | i | i | i
CCOc1ccccc1-c1nc(CN2CCCN(C(=O)c3ccco3)CC2)c(C)o1 | i | 32.8 | i | i | i
CCCCNC(=S)N(C)/N=C/c1ccc(F)cc1 | i | 90.6 | i | i | i
CCCCOc1ccccc1C(=O)N(Cc1cccc(F)c1)C1CCS(=O)(=O)C1 (stereo unspecified) | i | nt | i | nt | nt
COc1ccc(SCCN2CC[C@@H](C)CCC2=O)cc1 | i | i | i | i | i
CCN(c1ccccc1)S(=O)(=O)c1ccc(Cl)c(C(=O)NCC2CCCO2)c1 (stereo unspecified) | 31 | i | i | i | i
CCCCNC(=S)NNC(=O)c1ccco1 | 45.9 | i | i | i | i
SMILES | D2 PAM-1 | D2 antag | D2 ag-1 | D2 PAM-2 | D2 ag-2
COC(=O)CN1C(c2ccc(Cl)cc2)=Nc2ccc(Cl)cc2C1c1ccccc1 (stereo unspecified) | i | 48.9 | i | i | i
CCN1CCN(c2ccc(S(=O)(=O)N3CCOCC3)cc2NC(=O)CCOc2ccccc2)CC1 | i | 32 | i | i | i
OCC1(Cc2cccc(F)c2)CCN(Cc2ccc3cccc(F)c3n2)CC1 | i | 40 | i | i | i
COc1ccc(NC(=O)C2CCN(C3=NS(=O)(=O)C(c4ccc(C)c(C)c4)=C3C)CC2)c(OC)c1 | nt | nt | i | nt | nt
COc1ccc(Cl)cc1NC(=O)CSc1nnc(COc2ccccc2)n1C | i | 42.8 | i | i | i
O=C1CN(C(=O)c2ccc(S(=O)(=O)N3CCCCC3)cc2)C(c2ccc(F)cc2)c2cc(Br)ccc2N1 (stereo unspecified) | i | nt | i | nt | nt
Cc1ccc(NC(=O)CSCn2nnc3c(=O)[nH]c(Cc4ccc(F)cc4)nc32)c(C)c1 | i | nt | i | nt | nt
COc1ccc(CN(C)S(=O)(=O)c2nnc(NC(=O)C(C)C)s2)cc1OC | i | nt | i | nt | nt
COc1ccc(NC(=O)C2CC(=O)N(Cc3ccc(C)cc3)C2)cc1S(=O)(=O)N1CCCCC1 (stereo unspecified) | i | 43 | i | i | i
COc1ccccc1OCCC(=O)OCC(=O)Nc1ccc(Br)cc1F | i | 41 | i | i | i
C/C(=N/NC(=O)c1ccncc1)c1c[nH]c2ccccc12 | i | 48 | i | i | i
O=C1CCSc2ccc(Cl)cc2N1Cc1cccc(Cl)c1 | i | 33 | i | i | i
CCc1cccc(NC(=O)Cn2cc(C(=O)c3ccncc3)c(=O)c3cc(C)c(C)cc32)c1 | i | nt | i | nt | nt
CCOc1ccc2c(c1)c(=O)c(C(=O)c1ccc(CC)cc1)cn2CC(=O)Nc1cccc(Cl)c1 | i | nt | i | nt | nt
Cc1nn(-c2ccccc2)c(N)c1C(O)(CSc1nccn1C)C(F)(F)F (stereo unspecified) | i | 37 | i | i | i
CCOC(=O)c1ccc(NC(=O)CN(c2ccc(C)cc2)S(=O)(=O)c2c(C)noc2C)cc1 | i | nt | i | nt | nt
CCn1c(C)c(C(=O)c2ccccc2)c(C#N)c1C(=O)O | i | 33.4 | i | i | i
CCOC(=O)Cn1cnc2c(nnn2-c2ccc(F)cc2)c1=O | i | 32 | i | i | i
CCOC(=O)C1CCCN(Cc2ccc(OC)c(OCc3ccccc3)c2)C1 (stereo unspecified) | i | 45 | i | i | i
CCOc1ccc(C(N)=O)cc1OC | 58 | i | i | i | i
O=[N+]([O-])c1ccc(C(c2sc3nc(-c4ccco4)nn3c2O)N2CCC3(CC2)OCCO3)cc1 (stereo unspecified) | i | nt | i | nt | nt
O=C(O)c1ccccc1-c1ccccc1C(=O)NNc1ccccc1 | i | i | 37 | i | i
CCOC(=O)Cc1ccc2sc(-c3ccccc3)nc2c1 | i | 32 | i | i | i
CC(C)(C)C(=O)Cn1c(=O)n(-c2ccccc2)c(=O)c2c3c(sc21)CCC3 | i | nt | i | nt | nt
CCN1C(=O)CSc2ccc(C(=O)NCc3ccccc3OC)cc21 | 33.8 | i | i | i | i
O=C(N/N=C/c1cc2c(cc1Br)OCO2)c1ccccn1 | i | i | i | i | i
CCc1ccc2[nH]c(=O)c(C(c3nnnn3Cc3ccccc3)N3CCOCC3)cc2c1 (stereo unspecified) | i | 36.4 | i | i | i
COc1ccccc1C1CCN(Cc2ccccc2)CC1 | i | 83 | 32 | i | i

Assay outcomes deposited in PubChem by National Center for Advancing Translational Sciences (NCATS).
